In the library only some 1.4% were active in any assay of this set; here they are far more common.
HTT cytoprotect: Huntington cell model cytoprotection by ATP luminescence; Potency, µM (top dose mostly 56.4 µM), for the others: cytoprotection (ATP increase), most hits filed as activators; 230,000 tested, 0.14% active; PC12 HTT-Q103 induced, cytoprotection, ATP luminescence, 40 h; AID 1471; note: % of control where 0% means no effect; nearly all actives have a fitted effect of over 45% in size
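Compounds added alongside 100 nM tebufenozide, which induces toxic Q103 huntingtin exon 1-GFP in stable PC12 cells; surviving cells quantified by luminescent ATP measurement. Medium: phenol red-free DMEM, 5% equine and 5% calf serum.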
ERK EGF block: EGF-driven ERK pathway inhibition; HEK293-V1b, EGF-stimulated phospho-ERK AlphaScreen; Potency, µM (top dose mostly 11.5 µM), for the others: at the top dose activity change, negative = inhibition, hits mostly inhibitors; 130,000 tested, 0.41% active; AID 1454;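 note: plate controls were stimulated vehicle wells for no effect and unstimulated vehicle basal for full effect; nearly all actives have a fitted effect of over 55% in size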
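After overnight plating in 1% FBS, HEK293-V1b cells received test compound for half an hour, then a 5 min pulse of EGF (25 nM); ERK phosphorylation in lysates was read by bead-based AlphaScreen.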
HttQ103 aggreg: mutant huntingtin aggregation inhibition | PC12 HttQ103-GFP aggregates, Acumen cytometry, 40 h | Potency, µM (doses to about 46.1 µM), for inactives: at the highest dose activity change, negative = inhibition, hits mostly inhibitors | 220,000 tested, 1.1% active; note: % is set by controls: 0 for no effect and ±100 for the full control effect; nearly all actives have a fitted effect of over 60% in size
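Steps: seed 1500 PC12 HTTQ103-GFP cells/well; add tebufenozide, 100 nM final; add compound titration; add ATPLite reagent; quantify GFP aggregates by laser scanning cytometry.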
* = called active by the depositor; u = inconclusive; x = no result given; ! = not confirmed by another sample; [ ] = another dose, or the depositor's remark. Calls come from the whole dose curve; as a rule, active = well fitted curve in the direction sought with a large enough effect; inconclusive = small, poorly fitted or top-dose-only effect, or another doubt; inactive = no such curve, though single readings can be large; an effect the other way counts as inactive or inconclusive. Potency is the fitted concentration of half-maximal effect.

SMILES	HTT cytoprotect	ERK EGF block	HttQ103 aggreg
Cc1nc2ccccc2n1CC(O)COc1ccc(Br)cc1 (configuration not stated)	9.4%[10 µM]	0.4%	15.1%[9.22 µM]
O=C1NC(=O)C(c2ccccc2)(c2ccccc2)N1	u	-0.9%	-10.1%
Cc1ccc(OCCSCc2nc3ccccc3[nH]2)cc1	-35.4%	x	-0.1%
CN(C)c1ccc(C(c2ccc(N(C)C)cc2)c2ccc([N+](=O)[O-])cc2)cc1	11.6%[10 µM]	14.1µM*	-3.9%[9.22 µM]
COc1ccc(Cc2nnc(NS(=O)(=O)c3ccccc3)s2)cc1	13.1%[10 µM]	1.1%	8.3%[9.22 µM]
O=C(CCl)Nc1cccc(-c2cnc3ccccc3n2)c1	-68.9%	x	25.1µM*
COc1ccccc1-c1ccc2ncnc(NCc3cnc(C)cn3)c2c1	-88.0%	x	x
CCCC(=O)c1cc(O)c(O)cc1O	-11.6%	x	x
Cc1cc(N/N=C/c2ccc(O)c(C)c2O)nc(-c2ccccc2O)n1	25.4%[10 µM]	u	15.8µM*
CC(C)(CC(=O)N1CCN(c2ccc(Cl)cc2)CC1)CC1=NS(=O)(=O)c2ccccc2N1	-45.9%	x	11.2µM*
CC(NC(=O)CCCCCN1C(=O)c2ccccc2C1=O)c1ccc2c(c1)CCCC2 (configuration not stated)	14.3%[10 µM]	x	0.7%
COC(=O)[C@@]1(Cc2ccc(OC)cc2)[C@H]2c3cc(C(=O)N(C)C)n(Cc4ccccn4)c3C[C@H]2CN1C(=O)c1ccccc1	u	2.1%	x
CCC/C=C(\CCC)C(NS(=O)(=O)c1ccc(C(F)(F)F)cc1)c1ccc(C(=O)OC)cc1 (configuration not stated)	-32.9%	-2.0%	x
Cc1ccccc1NC(=O)C(=Cc1ccc(C(=O)O)cc1)C(=O)Nc1ccccc1C	40.2%[10 µM]	-8.8%	6.31µM*
CC(=O)NC(CCS(C)(=O)=O)C(=O)Nc1ccc2c(c1)OCO2 (configuration not stated)	x	x	1.12µM*
Nc1ncnc(Sc2ccccc2)c1[N+](=O)[O-]	34.2%[10 µM]	7.0%	10.6%
C[C@H]1/C=C\CC(=O)NCc2cccc(c2)CNC(=O)N[C@H]1c1ccccc1	u	0.2%	x
COC(=O)CSC(C)C(=O)Nc1nnc(C(C)C)s1 (configuration not stated)	3.16µM*	7.6%	-5.2%
CN(C)CCCN(CCCNC(=O)/C=N/O)Cc1ccccc1	37.5%[10 µM]	1.2%	35.5µM*
CC(C)C[C@@H](CC(=O)N[C@@H](CCC(=O)O)CC(=O)O)NC(=O)[C@@H]1CCCC[C@H]1NC(=O)C[C@H](CCCN)NC(=O)C[C@H](CO)NC(=O)[C@@H]1CNCC[C@H]1N	u	-6.2%	x
O=C(Nc1cccc(F)c1)N1CCC2(CC1)CCN(C(=O)c1ccco1)CC2	u	9.4%	x
O=C1N/C(=N\N=C\c2cccs2)SC1Cc1ccc(Cl)cc1Cl (configuration not stated)	-1.0%[10 µM]	-6.9%	-9.1%
Cc1ccccc1CSCC(=O)N1CCN(c2ccccc2)CC1	x	2.2%	1.3%
COC(=O)Cc1c(C)c2ccc(OCC(C)=O)c(C)c2oc1=O	-45.5%	x	-3.7%
CN(C)c1ccc(C=NC(CO)C(O)c2ccc([N+](=O)[O-])cc2)cc1 (configuration not stated)	-5.3%[10 µM]	10.7%[57.5 µM]	-5.4%[9.22 µM]
SMILES	HTT cytoprotect	ERK EGF block	HttQ103 aggreg
O=C(Nc1nnc(-c2ccccc2)o1)c1cc(Cl)sc1Cl	-0.3%[10 µM]	4.7%	-2.0%
COc1cc2ccccc2cc1C(=O)Nc1ccc(Cc2ccncc2)cc1	-77.4%	x	10µM*
O=C(O)c1cc(C(=O)C(=O)c2cc(C(=O)O)c(O)c3ccccc23)c2ccccc2c1O	-12.8%[10 µM]	x	x
O=C(Nc1cccc(C(=O)Nc2ccc(S(=O)(=O)O)c3cc(S(=O)(=O)O)cc(S(=O)(=O)O)c23)c1)Nc1cccc(C(=O)Nc2ccc(S(=O)(=O)O)c3cc(S(=O)(=O)O)cc(S(=O)(=O)O)c23)c1	-61.8%	2.9%	x
O=C1NCC(c2ccccc2)C1C(=O)N/N=C\c1ccc(-c2ccc(Cl)c(Cl)c2)o1 (configuration not stated)	0.9%	x	-12.6%
CCN(CC)c1ccc(/C=N/N=C(N)N)c(O)c1	-73.2%[10 µM]	-2.6%	0.708µM*
Cc1noc(C)c1-c1ccc2ncnc(Nc3ccccc3)c2c1	-94.7%	x	x
CS(=O)(=O)N1CCC[C@@]2(CCN(Cc3ccccc3)C2)C1	23.9%	5.7%	x
O=C1c2ccccc2-c2n[nH]c(=O)c3ccc(N4CCCCC4)c1c23	-132.6%	u	20µM*
COc1ccc(-c2cnnc(CCCn3ccnc3-c3ccccc3)n2)cc1	-14.4%[10 µM]	x	x
O=C(NS(=O)(=O)c1ccc(F)cc1)O[C@@H]1C(=O)c2cc(Br)ccc2O[C@H]1c1ccc2c(c1)OCO2	u	-6.0%	x
COc1ccc(OC)c(C2/C(=C(/O)c3cnn(-c4ccccc4)c3C)C(=O)C(=O)N2CCN(C)C)c1 (configuration not stated)	-14.0%	x	10µM*
Cc1nc(N2CCOCC2)nc(N2CCCCC2C)c1[N+](=O)[O-] (configuration not stated)	-12.3%[10 µM]	u	6.0%[9.22 µM]
COc1cc2c(cc1OC)CN(c1nc(CN3CCOCC3)nc3sc4c(c13)CCCC4)CC2	-33.0%[10 µM]	4.5%	u
O=c1c2cn[nH]c2nc(SCc2ccccc2F)n1-c1ccc(Br)cc1	x	5.7%	12.6µM*
CCCCCc1ccc(C)cc1O	-4.4%	x	-6.2%
Cc1cc(Nc2nnnn2-c2ccccc2)n(-c2ccc(Cl)cc2)n1	9.4%[10 µM]	x	15.8µM*
O=C(O)CC(CC(=O)O)C(=O)O	-14.7%[10 µM]	x	x
CC(C)(C)C(=O)N1CCN(c2ccc(Cl)cc2[N+](=O)[O-])CC1	5.3%[10 µM]	u	11.5%
COc1ccc(-c2nc(-c3cccc([N+](=O)[O-])c3O)cc(=O)o2)cc1OC	-9.5%[10 µM]	1.6%	-0.5%
OC(CN1CCNCC1)Cn1c2ccc(Br)cc2c2cc(Br)ccc21 (configuration not stated)	-62.5%	28.2µM*	x
COc1ccc(-c2cc(=O)c3ccccc3n2C)cc1	30.5%[10 µM]	14.6%	-30.1%
Cc1ccc(O)c(C(=O)c2cnn(C(=O)COc3ccc(Cl)cc3)c2)c1	2.5%[10 µM]	0.4%	5.62µM*
Cc1cc(NC(=O)c2cc(-c3ccccc3C)nc3ccccc23)no1	x	8.4%	u
O=C1C(Cl)=C(Nc2ccc3cn[nH]c3c2)C(=O)c2ccccc21	-98.1%[10 µM]	15.8µM*	3.98µM*
SMILES	HTT cytoprotect	ERK EGF block	HttQ103 aggreg
O=C(Nc1ccccc1C(=O)O)c1ccc(NC(=O)c2ccc(Br)o2)cc1	2.24µM*	x	10.2%[1.84 µM]
O=S(=O)(c1ccc(Br)cc1)N1CCN(c2cc(-c3ccccc3)nc3ncnn23)CC1	2.0%	x	2.4%
Nc1ccc(Nc2ccccc2N)cc1	-20.7%[10 µM]	-1.2%	-10.1%
CCCC1c2c(ccc3ccccc23)Oc2ccc3ccccc3c21	4.7%[10 µM]	x	x
COc1ccc(-n2nc(C(=O)N3CCCCC3)c3ccccc3c2=O)cc1	10.1%	x	2.82µM*
CCC1(c2ccccc2)C(=O)NCNC1=O	1.41µM*!	-21.1%[57.5 µM]	-8.8%
Cn1c2c(c(=O)n(C)c1=O)C(CC(=O)Nc1ccccc1)C(=O)N2 (configuration not stated)	-6.7%[0.074 µM]	x	5.01µM*
Nc1ccc(N=Nc2ccccc2)c(N)n1	-36.5%	3.2%[57.5 µM]	17.2%
COc1ccccc1-c1nnc(SCC(=O)Nc2c(Cl)cccc2Cl)o1	-17.4%[10 µM]	x	-15.5%
CC(=O)c1cccc(NC(=O)Nc2csc3c2CCCC3)c1	-4.5%[10 µM]	25.1µM*	-17.0%
COc1cccc(-c2nc(NCCc3c[nH]c4ccc(OC)cc34)c3ccccc3n2)c1	6.7%	25.1µM*	x
O=C(O)c1c(-c2nccc3ccccc23)[nH]c(-c2ccccc2)c1S(=O)(=O)O	0.3%[10 µM]	x	x
COC(=O)c1sccc1NC(=O)c1cc(-c2ccc(C)cc2)nc2ccccc12	-3.9%	x	10.3%
